PubChem BioAssay (NCI)
About 83,000 compounds went through this panel and 20% of them were active in at least one assay; those are over-represented in the sample as a whole.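 Assay: single dose, 48 h. Readout: percent growth (0 = no net growth; negative = cell death). Active: <10.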 A number with no mark means an inactive call. Calls of active or inactive are those of the source.

system: DU-145 prostate; assay: NCI-60 one-dose screen, 48 h (100 = growth as untreated, 0 = no growth, -100 = all killed); conditions: 10 µM unless noted

Row | Structure (SMILES) | growth
1 | N#C/C(=C\c1ccc(Br)cc1)n1nnc2cccc(F)c21 | 0.426% (active)
2 | COc1cc2oc(-c3cccc(C(=O)Nc4ccc(Cl)cc4)c3)cc(=O)c2c(OC)c1OC | 42.4%
3 | CS(=O)(=O)c1ccc(-c2cc(-c3nnc(SCC(=O)Nc4ccc(C(=O)/C=C/c5ccc(Cl)cc5)cc4)n3-c3ccccc3)c3ccccc3n2)cc1 | 105%
4 | COc1ccccc1OCC(=O)N1CCCCCC1 | 107%
5 | NC(=O)c1cccc(-n2ccc3cc(NC(=O)Nc4cc(C(F)(F)F)cc(C(F)(F)F)c4)ccc32)n1 | 50.7%
6 | COc1cc2nc(-c3ccc(C(F)(F)F)cc3)cc(OCCCN3CCCCC3)c2cc1OC | 45.3%
7 | COc1ccc2c(Nc3ccc(NS(C)(=O)=O)cc3)c3ccccc3nc2c1 | 8.86% (active)
8 | C=CCn1c(SCC(=O)Nc2ccc(C(=O)/C=C/c3cc(OC)c(OC)c(OC)c3)cc2)nnc1-c1cc(-c2ccc(S(C)(=O)=O)cc2)nc2ccccc12 | 94.5%
9 | CN(C)c1ccc(-c2c(C#N)c(N)n3nc(N)c(C#N)c3c2C#N)cc1 | 67.1%
10 | CCCCCN1C=C/C(=C\C(=O)N(C)c2cccc3ccccc23)c2ccccc21 | 104%
11 | CCCCCOc1ccc(/C=N/Nc2cc(C)nc3ccc(Br)cc23)cc1 | 0.579% (active)
12 | COc1cccc(C(Cc2ccccc2)Nc2ccccc2)c1OC (stereo unspecified) | 109%
13 | Cc1ccc(Nc2cc(=S)nc(N)[nH]2)cc1C | 102%
14 | O=S(=O)(O)c1cc(O)c2c(N=Nc3ccc(Nc4ccccc4)c4c(S(=O)(=O)O)cccc34)cc(S(=O)(=O)O)cc2c1 | 107%
15 | COc1cc2c(cc1[N+](=O)[O-])-c1ccc([N+](=O)[O-])cc1/C2=N\O | 120%
16 | CS(=O)(=O)OCCN(CCOS(C)(=O)=O)c1ccc(/C=N/Nc2ccc([N+](=O)[O-])cc2[N+](=O)[O-])cc1 | 99.7%
17 | COc1cc2c(cc1[N+](=O)[O-])-c1ccc([N+](=O)[O-])cc1/C2=N/NC(N)=S | 79%
18 | CN(C)C(C(N)=O)c1ccc(Cl)cc1 (stereo unspecified) | 107%
19 | CC(C)(C)OC(=O)N1CCN(c2ccc(N)cc2)C(=O)C1 | 115%

Row | Structure (SMILES) | growth
20 | CC(=O)OCC(=O)C1(O)C(C)CC2C3C=C(C)C4=Cc5c(cnn5-c5ccccc5)CC4(C)C3C(O)CC21C (stereo unspecified) | 27.1%
21 | Cc1ccc(C2C3CC4CCCCC4N3[C@@]3(C(=O)Nc4cc(Cl)ccc43)C2C(=O)c2nc3ccccc3[nH]2)cc1 (stereo partly specified) | 64.3%
22 | COc1ccc(-n2cc(-c3cc(OC)c(OC)c(OC)c3)n(C(C)=O)c2=O)cc1 | 109%
23 | C=C(C)[C@@H]1CC[C@]2(C(=O)N3CCN(C)CC3)CC[C@]3(C)[C@H](CC[C@@H]4[C@@]5(C)CCC(=O)C(C)(C)[C@@H]5CC[C@]43C)[C@@H]12 | 82.8%
24 | NC(=S)N/N=C(/c1ccccc1)c1ccccc1N | 94.2%
25 | COc1ccc(C(=O)c2cc(C)c(OC)c(C)c2)c(OC)c1N(C(=O)C(Cl)Cl)C(=O)C(Cl)Cl | 1.52% (active)
26 | c1ccc(-c2nn(-c3ccccc3)[n+](-c3ccccc3-c3ccccc3)n2)cc1 | 22.8%
27 | COc1ccc2c(c1)OC13Oc4cc(OC)ccc4C=C1CCCC3=C2 | 33.9%
28 | CC(O)(CO)c1ccccc1 (stereo unspecified) | 105%
29 | O=C(Nc1nc(-c2ccccc2Cl)cs1)c1cc(-c2ccccc2)nc2ccc(Cl)cc12 | 77.8%
30 | COC(=O)N[C@H]1CCc2cc(OC)c(OC)c(OC)c2-c2ccc(SC)c(=O)cc21 | 1.4% (active)
31 | CCCCCCN(C)Cc1ccc(OCCOc2ccc(CN(C)CCCCCC)cc2)cc1 | 50.1%
32 | CCOC(=O)N1CCc2c(sc3nc4nc[nH]n4c(=O)c23)C1 | 107%
33 | CCOC(=O)c1c(C)nc2c(c1N)C(=O)C(=O)N2Cc1ccc(C(F)(F)F)cc1 | 84.5%
34 | CC(=O)c1cccc(NS(=O)(=O)c2cccc(C(=O)Nc3ccc(Br)cc3)c2)c1 | 75.4% [25 µM]
35 | COc1ccccc1C(C[N+](=O)[O-])c1c(-c2ccccc2)[nH]c2cc(C)ccc12 (stereo unspecified) | 101%
36 | CC(C)Cc1ccc(C(C)C(=O)NCc2c[nH]c3ccc(Cl)cc23)cc1 (stereo unspecified) | 103%
37 | CCCC1C(C(=O)OCC)=C(N)Oc2cc(O)ccc21 (stereo unspecified) | 103%
38 | Cc1ccc(C(=O)Nc2ccccc2C(=O)N/N=C(\c2ccccc2)c2ccccn2)cc1 | 22.7%

system: K-562 leukemia; assay: as above; conditions: 10 µM unless noted

Row | Structure (SMILES) | growth
39 | N#C/C(=C\c1ccc(Br)cc1)n1nnc2cccc(F)c21 | 12.7%
40 | COc1cc2oc(-c3cccc(C(=O)Nc4ccc(Cl)cc4)c3)cc(=O)c2c(OC)c1OC | 16%
41 | CS(=O)(=O)c1ccc(-c2cc(-c3nnc(SCC(=O)Nc4ccc(C(=O)/C=C/c5ccc(Cl)cc5)cc4)n3-c3ccccc3)c3ccccc3n2)cc1 | 89.9%
42 | COc1ccccc1OCC(=O)N1CCCCCC1 | 83.3%
43 | NC(=O)c1cccc(-n2ccc3cc(NC(=O)Nc4cc(C(F)(F)F)cc(C(F)(F)F)c4)ccc32)n1 | 33.4%
44 | COc1cc2nc(-c3ccc(C(F)(F)F)cc3)cc(OCCCN3CCCCC3)c2cc1OC | 12.8%
45 | COc1ccc2c(Nc3ccc(NS(C)(=O)=O)cc3)c3ccccc3nc2c1 | 6.83% (active)
46 | C=CCn1c(SCC(=O)Nc2ccc(C(=O)/C=C/c3cc(OC)c(OC)c(OC)c3)cc2)nnc1-c1cc(-c2ccc(S(C)(=O)=O)cc2)nc2ccccc12 | 50.5%
47 | CN(C)c1ccc(-c2c(C#N)c(N)n3nc(N)c(C#N)c3c2C#N)cc1 | 109%
48 | CCCCCN1C=C/C(=C\C(=O)N(C)c2cccc3ccccc23)c2ccccc21 | 77.4%
49 | CCCCCOc1ccc(/C=N/Nc2cc(C)nc3ccc(Br)cc23)cc1 | -19.6% (active)
50 | COc1cccc(C(Cc2ccccc2)Nc2ccccc2)c1OC (stereo unspecified) | 90.4%
51 | Cc1ccc(Nc2cc(=S)nc(N)[nH]2)cc1C | 92.9%
52 | O=S(=O)(O)c1cc(O)c2c(N=Nc3ccc(Nc4ccccc4)c4c(S(=O)(=O)O)cccc34)cc(S(=O)(=O)O)cc2c1 | 112%
53 | COc1cc2c(cc1[N+](=O)[O-])-c1ccc([N+](=O)[O-])cc1/C2=N\O | 88.7%
54 | CS(=O)(=O)OCCN(CCOS(C)(=O)=O)c1ccc(/C=N/Nc2ccc([N+](=O)[O-])cc2[N+](=O)[O-])cc1 | 102%
55 | COc1cc2c(cc1[N+](=O)[O-])-c1ccc([N+](=O)[O-])cc1/C2=N/NC(N)=S | 59.9%
56 | CN(C)C(C(N)=O)c1ccc(Cl)cc1 (stereo unspecified) | 98.8%
57 | CC(C)(C)OC(=O)N1CCN(c2ccc(N)cc2)C(=O)C1 | 99.9%

Row | Structure (SMILES) | growth
58 | CC(=O)OCC(=O)C1(O)C(C)CC2C3C=C(C)C4=Cc5c(cnn5-c5ccccc5)CC4(C)C3C(O)CC21C (stereo unspecified) | 2.57% (active)
59 | Cc1ccc(C2C3CC4CCCCC4N3[C@@]3(C(=O)Nc4cc(Cl)ccc43)C2C(=O)c2nc3ccccc3[nH]2)cc1 (stereo partly specified) | 26.2%
60 | COc1ccc(-n2cc(-c3cc(OC)c(OC)c(OC)c3)n(C(C)=O)c2=O)cc1 | 92.9%
61 | C=C(C)[C@@H]1CC[C@]2(C(=O)N3CCN(C)CC3)CC[C@]3(C)[C@H](CC[C@@H]4[C@@]5(C)CCC(=O)C(C)(C)[C@@H]5CC[C@]43C)[C@@H]12 | 60.5%
62 | NC(=S)N/N=C(/c1ccccc1)c1ccccc1N | 45.5%
63 | COc1ccc(C(=O)c2cc(C)c(OC)c(C)c2)c(OC)c1N(C(=O)C(Cl)Cl)C(=O)C(Cl)Cl | 8.2% (active)
64 | c1ccc(-c2nn(-c3ccccc3)[n+](-c3ccccc3-c3ccccc3)n2)cc1 | 5.29% (active)
65 | COc1ccc2c(c1)OC13Oc4cc(OC)ccc4C=C1CCCC3=C2 | 23.5%
66 | CC(O)(CO)c1ccccc1 (stereo unspecified) | 120%
67 | O=C(Nc1nc(-c2ccccc2Cl)cs1)c1cc(-c2ccccc2)nc2ccc(Cl)cc12 | 25.2%
68 | COC(=O)N[C@H]1CCc2cc(OC)c(OC)c(OC)c2-c2ccc(SC)c(=O)cc21 | 9.06% (active)
69 | CCCCCCN(C)Cc1ccc(OCCOc2ccc(CN(C)CCCCCC)cc2)cc1 | -20.7% (active)
70 | CCOC(=O)N1CCc2c(sc3nc4nc[nH]n4c(=O)c23)C1 | 105%
71 | CCOC(=O)c1c(C)nc2c(c1N)C(=O)C(=O)N2Cc1ccc(C(F)(F)F)cc1 | 36.2%
72 | CC(=O)c1cccc(NS(=O)(=O)c2cccc(C(=O)Nc3ccc(Br)cc3)c2)c1 | 33% [25 µM]
73 | COc1ccccc1C(C[N+](=O)[O-])c1c(-c2ccccc2)[nH]c2cc(C)ccc12 (stereo unspecified) | 8.66% (active)
74 | CC(C)Cc1ccc(C(C)C(=O)NCc2c[nH]c3ccc(Cl)cc23)cc1 (stereo unspecified) | 71.3%
75 | CCCC1C(C(=O)OCC)=C(N)Oc2cc(O)ccc21 (stereo unspecified) | 85.6%
76 | Cc1ccc(C(=O)Nc2ccccc2C(=O)N/N=C(\c2ccccc2)c2ccccn2)cc1 | 19.9%
